# This is part of a sample that, as a whole, favours compounds with a hit. Of some 83,000 tested, about 20% had one in any assay.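 In brief: 96-well plates, 48 h treatment, single concentration, percent growth endpoint.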 Unmarked numbers belong to inactive results. Activity calls are given as the source filed them. How the source made its calls: active means growth percent below 10; inactive means the rest.
# Tests used:
# Experiment in all cases: NCI-60 one-dose screen, 48 h (100 = growth as untreated, 0 = no growth, -100 = all killed)
# Conditions in all cases: 10 µM
# SK-MEL-2 melanoma = tested on: SK-MEL-2 melanoma
# SN12C renal = tested on: SN12C renal
# UO-31 renal = tested on: UO-31 renal
# TK-10 renal = tested on: TK-10 renal
# ACHN renal = tested on: ACHN renal
# CAKI-1 renal = tested on: CAKI-1 renal
# A498 renal = tested on: A498 renal
# CCRF-CEM leukemia = tested on: CCRF-CEM leukemia
# MOLT-4 leukemia = tested on: MOLT-4 leukemia
SMILES,growth (SK-MEL-2 melanoma),growth (SN12C renal),growth (UO-31 renal),growth (TK-10 renal),growth (ACHN renal),growth (CAKI-1 renal),growth (A498 renal),growth (CCRF-CEM leukemia),growth (MOLT-4 leukemia)
C[C@@H]1N=C(c2ccc(Br)cc2)Nc2nc3ccccn3c2C1=O,47.4%,91.8%,62%,110%,69.2%,44.1%,69.9%,79.4%,57.5%
CCNC(=S)NN,128%,81.7%,68.4%,130%,96.4%,90.1%,91.2%,46.2%,73.3%
O=C1NN(c2ccccc2)C(c2cccnc2)=N/C1=C\c1cccnc1,103%,102%,82.7%,110%,95.4%,89%,52.3%,-22% (active),96.4%
NC(N)=NS(=O)(=O)c1ccc(Nc2ccc3nnc(-c4ccncc4)n3n2)cc1,131%,94.6%,78.6%,112%,101%,106%,95.5%,109%,101%
O=CNc1c(Cl)cc2c(c1Cl)Cc1cc([N+](=O)[O-])ccc1-2,38.1%,80.6%,71.7%,90.3%,68.7%,82.1%,85.9%,14.7%,33%
CCc1ccc(-c2nnc(COc3ccc(-c4nc5cc(Cl)c(Cl)cc5[nH]4)cc3OC)o2)cc1,87.8%,21.9%,91.1%,75.7%,31%,78.6%,65.2%,63.5%,69.8%
N#Cc1c(-c2ccccc2)nc(SCC(=O)N2CCOCC2)[nH]c1=O,107%,99.1%,71.9%,110%,98.5%,94.1%,93.5%,95.1%,83.5%
C[n+]1c(/C=C/c2c[nH]c3ccccc23)ccc2ccccc21,83.9%,64.4%,60.5%,89.6%,77.1%,88.8%,54.5%,43.4%,9.37% (active)
CS(=O)(=O)Nc1ccc(OCc2nnc(-c3ccc(Cl)cc3)o2)c(F)c1,112%,88.1%,74.1%,111%,86%,91.3%,62.5%,97.5%,81%
COc1cc(Nc2ccnc(N3CCN(c4ccnc5cc(Cl)ccc45)CC3)n2)cc(OC)c1,-42.2% (active),19%,-1.54% (active),-4.71% (active),13.2%,20.2%,-1.87% (active),3.84% (active),-45.9% (active)
COc1ccc(-c2nnc(COc3ccc(NC(=O)Nc4ccccc4)cc3F)o2)cc1,79.4%,91.1%,68.9%,101%,77.6%,83.6%,64%,61.2%,58.7%
COc1cc2c3c(cccc3c1)C(=O)N(CCN1CCCC1)C2=O,-8.39% (active),29.7%,-3.17% (active),-6.26% (active),7.6% (active),14.2%,-22.1% (active),18.9%,4.5% (active)
COc1ccc(Nc2nc(NCc3ccccc3)c3ccccc3n2)cc1,63.4%,69.5%,58.9%,40.6%,15.6%,35.7%,38.9%,68.4%,81.8%
Fc1ccc2[nH]c3c(NCCCN4CCOCC4)ncnc3c2c1,65.7%,63.8%,45.9%,12.7%,23.9%,25.2%,130%,74.7%,83.1%
COc1ccc(-n2nnc3c(sc4ccccc43)c2=O)cc1,77.1%,61.9%,1.83% (active),8.22% (active),-22.3% (active),36.6%,-2.38% (active),89.9%,99.5%
C=CCOc1ccc2c(c1)CC[C@@H]1[C@@H]2CC[C@]2(C)C(=O)/C(=N/O)C[C@@H]12,54.6%,39.3%,27.6%,9.46% (active),30.4%,10.7%,50.2%,6.37% (active),-31.7% (active)
O=C1/C(=C/c2ccc(O)cc2)Oc2ccc(Cl)cc21,109%,84.6%,38.5%,117%,95.4%,77.1%,125%,88.2%,81.1%
COc1ccc(-c2cn[nH]c2-c2cc(OC)c(OC)c(OC)c2)cc1,29.2%,26.3%,33%,58%,20.7%,17.4%,-12.1% (active),6.38% (active),4.95% (active)
CC(C)OP(=O)(O)c1ncc(-c2ccc(C(F)(F)F)cc2)c(NC2CCCCCC2)n1,65.4%,54.4%,60.2%,67%,34.6%,87%,89.5%,48.6%,80.4%
COc1ccc(C2CC(c3ccc(-c4ccccc4)cc3)=NN2c2ccc(S(N)(=O)=O)cc2)cc1 (stereo not given),90.3%,52.6%,50%,65.4%,74.7%,45.2%,98%,51.7%,54.8%
CNCCCNCCCN1C(=O)c2ccc3c4c(ccc(c24)C1=O)C(=O)N(CCCNCc1ccccc1OC)C3=O,-49.9% (active),2.51% (active),18.2%,-14% (active),16.6%,24.6%,28.8%,4.62% (active),-23.8% (active)
COc1cc(C2C=C(c3ccc(Cl)cc3)N=C3SC(C)=CN32)cc(OC)c1OC (stereo not given),102%,90.6%,79.3%,71%,105%,88.7%,86.1%,89.2%,80.2%
Cc1ccc(S(=O)(=O)Nc2cccc3[nH]c(C(F)(F)F)nc23)cc1,2.59% (active),47.8%,45.1%,36.7%,49.8%,25.9%,13.7%,13.6%,31.7%
COc1ccc(C(C)=O)cc1N1C(=O)C2C(C1=O)C1(c3ccccc3)C(=O)C2(c2ccccc2)C(c2ccc(C)cc2)=C1c1ccc(C)cc1 (stereo not given),-0.955% (active),26.2%,-4.71% (active),13.7%,23.1%,6.11% (active),54.1%,8.66% (active),12.6%
Cc1ccc(C)c2c1sc1nc3n[nH]c(N)c3c(=N)n12,96.1%,104%,85.8%,116%,101%,90.5%,103%,97.3%,96%
Fc1cc(-c2ncc(-c3cc(F)c(F)c(F)c3)c(NC3CCCCCC3)n2)cc(F)c1F,111%,87.9%,88.8%,152%,106%,87.6%,96.8%,96.2%,102%
COc1ccc(C(=O)n2nc(CC(=O)NCc3ccccc3)nc2N)cc1,97.5%,92.5%,82.9%,103%,117%,110%,110%,104%,89.8%
COc1cc(C2C=C(c3ccc(Cl)c(Cl)c3)N=C3SC(C)=CN32)cc(OC)c1OC (stereo not given),83.4%,92.3%,55.2%,94.7%,90.3%,67.3%,74%,36.7%,46.2%
COC(=O)C1(C(=O)OC)C2C(=O)C3C(C21)C3(C(=O)OC(C)(C)C)C(=O)OC(C)(C)C (stereo not given),127%,107%,85.4%,128%,102%,90%,108%,102%,105%
FC(F)(F)c1ccc(-c2cnc(Br)nc2NC2CCCCCC2)cc1,13.2%,21.9%,34.7%,36.6%,10.4%,72.6%,81.3%,28.5%,57%

# — PubChem BioAssay (NCI)
